Here are results for 66 molecules from the antibiotic and cytotoxicity screens of Wong et al. (2023).

Among all 39,000 compounds or so, about 1,500 (3.8%) were called active. The list comes from a sample in which actives are over-represented; it also holds similar structures and randomly drawn compounds.

This assay deals with HSkMC (human skeletal muscle cells). The assay is described as follows: cytotoxicity call (relative viability < 0.9). Particulars: 10 µM.
Take `C[C@@H]1CCCCO[C@H](CN(C)S(C)(=O)=O)[C@H](C)CN([C@@H](C)CO)C(=O)c2cc(NS(=O)(=O)c3cn(C)cn3)ccc2O1`: the cytotoxicity call is “inactive”.

Take `COc1cc(C(=O)O)ccc1NC(=O)[C@@H]1N[C@@H](CC(C)(C)C)[C@](C#N)(c2ccc(Cl)cc2F)[C@H]1c1cccc(Cl)c1F`: the cytotoxicity call was “active”.

As for `COc1ccc(S(=O)(=O)Nc2cccc3c2O[C@@H](CN(C)S(=O)(=O)c2cccs2)[C@@H](C)CN([C@@H](C)CO)C3=O)cc1`, the cytotoxicity call is “inactive”.

As for `Cc1noc(C)c1NC(=O)Nc1ccc2c(c1)CC(=O)N([C@@H](C)CO)C[C@@H](C)[C@@H](CN(C)Cc1ccc(-c3ccccc3)cc1)O2`, the cytotoxicity call was “inactive”.

For the molecule `C[C@@H]1CN([C@@H](C)CO)C(=O)c2cc(NC(=O)Nc3ccc(C(F)(F)F)cc3)ccc2O[C@@H](C)CCCCO[C@H]1CN(C)S(=O)(=O)c1cn(C)cn1`, the cytotoxicity call is “inactive”.

On to `C[C@@H]1CN([C@@H](C)CO)C(=O)Cc2cc(NC(=O)Nc3ccc(C(F)(F)F)cc3)ccc2O[C@@H]1CN(C)C(=O)NC1CCCCC1`, for which the cytotoxicity call was “active”.

As for `C[C@H](CO)N1C[C@H](C)[C@H](CN(C)S(=O)(=O)c2ccc(F)cc2)Oc2ccc(NS(=O)(=O)c3ccc(F)cc3)cc2C1=O`, the cytotoxicity call was “inactive”.

Turning to `CC(C)NC(=O)N(C)C[C@@H]1Oc2ccc(NS(=O)(=O)c3cn(C)cn3)cc2C(=O)N([C@H](C)CO)C[C@@H]1C`, the cytotoxicity call is “inactive”.

`O=C(NC1(c2ccccc2)CC1)c1c(CN2CCC(N3CCCCC3)CC2)c(-c2cccc(C(F)(F)F)c2)nc2cc(Br)ccc12`: the cytotoxicity call was “active”.

For `C[C@@H]1CN([C@H](C)CO)C(=O)Cc2cc(NC(=O)Nc3ccc4c(c3)OCO4)ccc2O[C@@H]1CN(C)C(=O)Nc1cccc2ccccc12`, the cytotoxicity call is “inactive”.

For `CC(C)NC(=O)Nc1cccc2c1O[C@@H](CN(C)S(=O)(=O)c1ccccc1)[C@H](C)CN([C@H](C)CO)C2=O`, the cytotoxicity call was “inactive”.

For `C[C@@H]1CCCCO[C@H](CN(C)C(=O)C2CCCCC2)[C@H](C)CN([C@@H](C)CO)C(=O)c2cc(NS(=O)(=O)c3ccc(Cl)cc3)ccc2O1`, the cytotoxicity call was “active”.

With `C[C@@H]1CCCCO[C@@H](CN(C)Cc2ccccc2)[C@H](C)CN([C@@H](C)CO)C(=O)c2cc(NC(=O)c3ccncc3)ccc2O1`, the cytotoxicity call is “inactive”.

In the case of `COc1ccc(S(=O)(=O)Nc2ccc3c(c2)C(=O)N([C@@H](C)CO)C[C@H](C)[C@@H](CN(C)Cc2ccc(Cl)c(Cl)c2)O3)cc1`, the cytotoxicity call was “active”.

As to `C[C@H](CO)N1C[C@H](C)[C@@H](CN(C)Cc2ccc3c(c2)OCO3)OCCCC[C@H](C)Oc2ccc(NC(=O)Nc3ccc(C(F)(F)F)cc3)cc2C1=O`, the cytotoxicity call was “active”.

Turning to `C[C@@H]1CN([C@H](C)CO)C(=O)Cc2cc(NS(=O)(=O)c3ccccc3)ccc2O[C@@H]1CN(C)Cc1ccc(Cl)c(Cl)c1`, the cytotoxicity call was “active”.

With `Cc1cc(C(=O)Nc2cccc3c2O[C@H](CN(C)Cc2ccc(Oc4ccccc4)cc2)[C@@H](C)CN([C@@H](C)CO)C3=O)n(C)n1`, the cytotoxicity call is “inactive”.

On to `NC(=O)NCC#Cc1ccc2c(c1)[C@]1(C(=O)N2)[C@H](C(=O)O)[C@H]2C(=O)O[C@H](c3ccccc3)[C@H](c3ccccc3)N2[C@@H]1c1ccc(OCCO)cc1`, for which the cytotoxicity call is “inactive”.

`COCC(=O)Nc1ccc2c(c1)C(=O)N(C)C[C@@H](OC)[C@H](C)CN(C(=O)CN1CCOCC1)[C@H](C)CO2`: the cytotoxicity call was “inactive”.

Consider `Cc1noc(C)c1NC(=O)Nc1ccc2c(c1)C(=O)N([C@@H](C)CO)C[C@H](C)[C@H](CN(C)S(=O)(=O)c1ccc(F)cc1)OCCCC[C@@H](C)O2`, for which the cytotoxicity call was “inactive”.

On to `C[C@@H]1CCCCO[C@H](CN(C)Cc2ccc(Cl)c(Cl)c2)[C@@H](C)CN([C@@H](C)CO)C(=O)c2cc(NC(=O)Nc3ccc(C(F)(F)F)cc3)ccc2O1`, for which the cytotoxicity call is “inactive”.

As to `CC(C)[Si]1(C(C)C)OCc2cc(-c3ccc(-c4ccc(Cl)c(Cl)c4)o3)nc(CCc3ccccc3)c21`, the cytotoxicity call is “inactive”.

`COc1ccc(NC(=O)Nc2ccc3c(c2)C(=O)N([C@@H](C)CO)C[C@@H](C)[C@@H](CN(C)Cc2ccccc2)OCCCC[C@@H](C)O3)cc1`: the cytotoxicity call was “inactive”.

As for `O=C1O[C@@H](c2ccccc2)[C@@H](c2ccccc2)N2[C@@H](c3ccccc3OCCO)[C@]3(C(=O)Nc4ccc(C#CC5=CCCCC5)cc43)[C@@H](C(=O)O)[C@H]12`, the cytotoxicity call is “inactive”.

For `C[C@@H](C(=O)N(C)C[C@H]1OCc2ccccc2-c2c(n(C)c3ccccc23)C(=O)N([C@@H](C)CO)C[C@@H]1C)c1ccccc1`, the cytotoxicity call is “inactive”.

For the molecule `C[C@H]1CN([C@@H](C)CO)C(=O)c2cc(NC(=O)Nc3ccc(C(F)(F)F)cc3)ccc2O[C@@H]1CN(C)Cc1ccccc1`, the cytotoxicity call is “inactive”.

Regarding `C[C@H](CO)N1C[C@H](C)[C@H](CN(C)C(=O)Nc2cccc3ccccc23)Oc2ncc(C#Cc3ccc(F)cc3)cc2C1=O`, the cytotoxicity call is “inactive”.

In the case of `C[C@H]1CN([C@@H](C)CO)C(=O)CCCn2nncc2CO[C@@H]1CN(C)S(=O)(=O)c1ccc(-n2cccn2)cc1`, the cytotoxicity call was “inactive”.

Regarding `C[C@H]1CN([C@@H](C)CO)C(=O)c2cc(NC(=O)Nc3ccccc3)ccc2O[C@H]1CN(C)C(=O)Nc1ccc(C(F)(F)F)cc1`, the cytotoxicity call is “inactive”.

`O=C(Nc1cc(C(F)(F)F)cc(C(F)(F)F)c1)Nc1c(Br)cc(Br)cc1-c1nn[nH]n1`: the cytotoxicity call was “inactive”.

With `C[C@H](CO)N1C[C@H](C)[C@@H](CN(C)Cc2ccc(C(=O)Nc3ccccc3N)cc2)Oc2ccc(NC(=O)Nc3ccc(F)cc3)cc2CC1=O`, the cytotoxicity call is “inactive”.

As for `C[C@H](CO)N1C[C@H](C)[C@H](CN(C)S(=O)(=O)c2cn(C)cn2)Oc2ccc(NC(=O)CCCN(C)C)cc2C1=O`, the cytotoxicity call was “inactive”.

`C[C@@H]1CCCCO[C@H](CN(C)Cc2ccc3c(c2)OCO3)[C@@H](C)CN([C@H](C)CO)C(=O)c2cc(NS(=O)(=O)c3ccccc3)ccc2O1`: the cytotoxicity call was “inactive”.

`C[C@H](CO)N1C[C@H](C)[C@@H](CN(C)C(=O)c2ccc3c(c2)OCO3)Oc2cc(-c3cncnc3)ccc2S1(=O)=O`: the cytotoxicity call was “inactive”.

Consider `Cc1ccc(S(=O)(=O)Nc2ccc3c(c2)C(=O)N([C@H](C)CO)C[C@H](C)[C@@H](CN(C)Cc2ccc(Oc4ccccc4)cc2)O3)cc1`, for which the cytotoxicity call is “inactive”.

For `C[C@@H]1CN([C@@H](C)CO)C(=O)c2cccc(NC(=O)Nc3ccc(F)cc3)c2O[C@@H]1CN(C)Cc1ccc(Cl)c(Cl)c1`, the cytotoxicity call is “active”.

For the molecule `C[C@H](CO)N1C[C@H](C)[C@@H](CN(C)S(=O)(=O)c2ccc3ccccc3c2)OCc2cn(nn2)CCCC1=O`, the cytotoxicity call is “inactive”.

With `Cc1ccc(S(=O)(=O)Nc2ccc3c(c2)C(=O)N([C@@H](C)CO)C[C@H](C)[C@@H](CN(C)Cc2ccncc2)OCCCC[C@H](C)O3)cc1`, the cytotoxicity call is “inactive”.

As for `CCCNc1nc(=O)c(C)n[nH]1`, the cytotoxicity call was “inactive”.

Take `C[C@@H]1CN([C@H](C)CO)C(=O)c2cccc(NC(=O)c3ccc(-c4nccs4)cc3)c2O[C@@H]1CN(C)Cc1ccc2c(c1)OCO2`: the cytotoxicity call was “inactive”.

Consider `C[C@H]1CN([C@@H](C)CO)C(=O)c2cc(NC(=O)Nc3ccc(C(F)(F)F)cc3)ccc2O[C@@H]1CN(C)Cc1ccc(C(=O)Nc2ccccc2N)cc1`, for which the cytotoxicity call is “inactive”.

For the molecule `C[C@@H]1CN([C@@H](C)CO)C(=O)Cc2cc(NC(=O)Cn3cnnn3)ccc2O[C@@H]1CN(C)Cc1ccc(C(F)(F)F)cc1`, the cytotoxicity call is “inactive”.

Consider `CN1C(=O)COc2cc(N)ccc21`, for which the cytotoxicity call was “inactive”.

Consider `C[C@@H]1CCCCO[C@H](CN(C)C(=O)Nc2ccc(F)cc2)[C@H](C)CN([C@@H](C)CO)C(=O)c2cc(NS(=O)(=O)c3ccccc3)ccc2O1`, for which the cytotoxicity call is “inactive”.

Consider `C[C@H](CO)N1C[C@H](C)[C@H](CN(C)Cc2ccc(C(F)(F)F)cc2)OCc2ccccc2-c2c(n(C)c3ccccc23)C1=O`, for which the cytotoxicity call was “inactive”.

Regarding `C[C@@H]1CCCCO[C@@H](CN(C)Cc2ccncc2)[C@H](C)CN([C@H](C)CO)C(=O)c2cc(NC(=O)Nc3ccc(C(F)(F)F)cc3)ccc2O1`, the cytotoxicity call is “inactive”.

For `C[C@@H]1CN([C@@H](C)CO)C(=O)c2cc(N(C)C)ccc2O[C@@H](C)CCCCO[C@@H]1CN(C)C(=O)Nc1cccc2ccccc12`, the cytotoxicity call is “inactive”.

As to `CNc1ncnc2c1ncn2[C@@H]1O[C@H](CO)[C@@H](O)[C@H]1O`, the cytotoxicity call is “inactive”.

For `C[C@@H]1CN([C@@H](C)CO)C(=O)Cc2cc(NS(C)(=O)=O)ccc2O[C@H]1CN(C)Cc1ccc(C(F)(F)F)cc1`, the cytotoxicity call was “inactive”.

As to `CC[C@@H](C)NCCCCOc1ccc(Cl)cc1C(C)(C)C`, the cytotoxicity call was “active”.

For the molecule `CCN(CC)CCS(=O)(=O)[C@@H]1CCN2C(=O)c3coc(n3)CC(=O)C[C@H](O)/C=C(C)/C=C\CNC(=O)/C=C/[C@@H](C)[C@H](C(C)C)OC(=O)[C@@H]12`, the cytotoxicity call was “inactive”.

On to `C[C@@H]1CN([C@H](C)CO)C(=O)c2cc(NC(=O)Nc3ccc(C(F)(F)F)cc3)ccc2O[C@@H](C)CCCCO[C@@H]1CN(C)Cc1ccc(C(F)(F)F)cc1`, for which the cytotoxicity call was “active”.

`C[C@H](CO)N1C[C@H](C)[C@@H](CN(C)Cc2ccc(Cl)c(Cl)c2)Oc2ccc(NC(=O)NC3CCCCC3)cc2C1=O`: the cytotoxicity call was “inactive”.

Take `O=C1CN(S(=O)(=O)Cc2ccccc2)C[C@@H]2[C@@H](c3ccc(C#Cc4ccc(F)cc4)cc3)[C@H](CO)N12`: the cytotoxicity call is “inactive”.

On to `C[C@@H]1CCCCO[C@H](CN(C)C(=O)Nc2ccc3c(c2)OCO3)[C@@H](C)CN([C@H](C)CO)C(=O)c2cc(NC(=O)CCC(F)(F)F)ccc2O1`, for which the cytotoxicity call is “inactive”.

Regarding `COc1cc(O)c2c(=O)cc(C)oc2c1CC=C(C)C`, the cytotoxicity call is “inactive”.

As for `C[C@H](CO)N1C[C@H](C)[C@H](CN(C)Cc2ccc(Oc3ccccc3)cc2)Oc2ccc(NC(=O)Nc3cccc4ccccc34)cc2C1=O`, the cytotoxicity call is “active”.

With `C[C@@H]1CN([C@@H](C)CO)C(=O)CCCn2cc(nn2)CO[C@@H]1CN(C)Cc1ccc2c(c1)OCCN2C`, the cytotoxicity call is “inactive”.

As to `C[C@@H]1CN([C@H](C)CO)C(=O)c2cc(NS(=O)(=O)c3ccc(Cl)cc3)ccc2O[C@@H](C)CCCCO[C@H]1CN(C)C(=O)Nc1ccc(C(F)(F)F)cc1`, the cytotoxicity call is “active”.

For the molecule `COc1ccc(NC(=O)N(C)C[C@H]2OCCCC[C@@H](C)Oc3ccc(NC(=O)Nc4cccc5ccccc45)cc3C(=O)N([C@H](C)CO)C[C@@H]2C)cc1`, the cytotoxicity call was “inactive”.

Turning to `COc1ccc([Si](C)(C)[C@H]2[C@H](CCO)O[C@@]3(C(=O)N(Cc4cccc(N5C(=O)c6cccc7cccc5c67)c4)c4ccccc43)[C@@H]2C)cc1`, the cytotoxicity call was “inactive”.

With `C[C@@H]1CCCCO[C@H](CN(C)Cc2ccccc2)[C@H](C)CN([C@H](C)CO)C(=O)c2cc(NC(=O)Nc3cccc4ccccc34)ccc2O1`, the cytotoxicity call is “active”.

Turning to `C[C@@H]1CN([C@H](C)CO)C(=O)Cc2cc(NC(=O)Nc3ccc(C(F)(F)F)cc3)ccc2O[C@H]1CN(C)S(=O)(=O)c1ccc(Cl)cc1`, the cytotoxicity call was “active”.

Regarding `COc1ccccc1CNC(=O)C[C@@H]1C[C@@H]2c3cc(NS(=O)(=O)c4ccc(F)cc4)ccc3O[C@@H]2[C@@H](CO)O1`, the cytotoxicity call was “inactive”.

For the molecule `C[C@H](CO)N1C[C@H](C)[C@H](CN(C)Cc2ccncc2)Oc2c(NC(=O)Nc3cccc4ccccc34)cccc2C1=O`, the cytotoxicity call is “inactive”.

Take `C[C@@H]1CN([C@@H](C)CO)C(=O)c2cc(NS(=O)(=O)c3ccc(Cl)cc3)ccc2O[C@@H](C)CCCCO[C@H]1CN(C)Cc1ccc(C(F)(F)F)cc1`: the cytotoxicity call was “active”.
